Data as given in PubChem BioAssay AID2355 (The Scripps Research Institute Molecular Screening Center, 2010).
Some of the results follow. A number with no mark means an inactive call. Calls of active or inactive are those of the source. Cut-off read from the data, not from the text of the source: active = inhibition above about 16%; inactive = the rest.

Molecular target: Serine/threonine-protein phosphatase PP1-alpha catalytic subunit (Homo sapiens) (UniProt P62136)
Assay: PP1 phosphatase inhibitors, counter-screen for PP5 inhibitor project, biochemical, fluorescence, triplicate (AID 2355)
Conditions: PP1 enzyme, fluorescent phosphatase substrate; at 6.7 µM; stronger effect = higher value

Serine/threonine-protein phosphatase PP1-alpha catalytic subunit (Homo sapiens), sequence (P62136 whole entry, looked up): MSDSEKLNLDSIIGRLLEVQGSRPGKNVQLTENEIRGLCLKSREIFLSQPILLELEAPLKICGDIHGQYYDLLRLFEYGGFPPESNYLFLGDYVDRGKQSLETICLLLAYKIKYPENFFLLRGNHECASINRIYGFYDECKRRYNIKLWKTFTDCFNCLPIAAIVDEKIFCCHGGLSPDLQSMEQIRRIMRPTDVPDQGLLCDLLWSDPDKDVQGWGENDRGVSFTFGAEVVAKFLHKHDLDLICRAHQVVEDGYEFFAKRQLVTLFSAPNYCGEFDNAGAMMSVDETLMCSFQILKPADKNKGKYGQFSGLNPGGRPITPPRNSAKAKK

Compared with CN(C)c1nc(N)nc(CSc2nnnn2-c2cccc3ccccc23)n1, Cc1nnc(SCc2nc3ccccc3nc2C)s1 is lower in inhibition: -1.14% for the first, -2.74% for the second.

Going from CN(c1ccccc1)S(=O)(=O)c1ccc(NC(=O)COc2ccccc2)cc1 to CCN1CCN(CCNC(=O)c2ccc(/C=C3/Sc4ccccc4N(Cc4cccc(C)c4)C3=O)cc2)CC1, the inhibition falls from 3.34% to -16%.

First: COc1cc(C(F)(F)F)c(C(=O)N(C)c2ccc(Cl)cc2)cn1
Second: COc1ccc(OC)c(C(=O)c2ccc(C(=O)O)cc2)c1
The inhibition of the first is higher: 0.28% for the first, -5.81% for the second.

Compared with Cc1sc(NC(=O)C2C3CCC(O3)C2C(=O)O)c(C(=O)OC(C)C)c1-c1ccc(Cl)cc1 (stereo not drawn), C[C@@]12C(=O)N(c3cccc(Br)c3)C(=O)N1[C@H](c1ccc(Cl)cc1)[C@@H]1C(=O)N(C3CCCCC3)C(=O)[C@@H]12 is lower in inhibition: 9.97% for the first, 6.16% for the second.

Compared with O=[N+]([O-])c1cccc2ncccc12, O=C(O)c1n[nH]nc1-c1ccccc1 is higher in inhibition: -2.99% for the first, 0.18% for the second.

Going from CNC(=S)NNC(=O)c1oc2nc(-c3ccccc3)cc(-c3ccco3)c2c1N to O=c1ccc2c(-c3ccccc3S(=O)(=O)O)c3ccc(O)c(O)c3oc-2c1O, the inhibition rises from -1.11% to 5.34%.

Going from O=C(C1=C[C@H](c2ccc(C(F)(F)F)cc2)C[C@H](OCc2ccc(CO)cc2)O1)N1CCN(Cc2ccccc2)CC1 to CCOC(=O)Nc1ccc2c(c1)N(C(=O)CN1CCN3CCCC3C1)c1ccccc1CC2 (stereo not drawn), the inhibition falls from 3.55% to -7%.

First: Cc1nc(NC(CC(C)C)C(=O)O)c2nc(C)oc2n1 (stereo not drawn)
Second: N#Cc1c(N2CCCCC2)nc(N)c2c(N)nc(SCC(=O)O)cc12
The inhibition of the first is lower: -4.44% for the first, 3.99% for the second.

In the case of COc1cc(/C=C2/SC(=S)N(Cc3ccccc3)C2=O)cc(OC)c1O, the inhibition is reported as 2.23%.

With COCCN1C=C2C(=O)C(C)(OC(=O)C3CCCC3)C(=O)C=C2C=C1c1ccsc1 (stereo not drawn) the inhibition was 16.6% (active).
